This is a sample that favours compounds with a hit; in the whole collection about 0.52% have one here.
Vif-APOBEC3F blk = inhibitors of Vif-A3F interaction; HeLa A3F-eYFP + Vif (tagged APOBEC3F with the HIV-1 protein that degrades it), YFP fluorescence increase; Potency, µM (titrated, usually from 46.1 µM); 390,000 compounds, 0.2% hits; also: nearly all actives have a fitted effect of over 65% in size
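HeLa cells stably expressing Vif plus C-terminally eYFP-tagged A3F were seeded, incubated overnight at 37 deg C, dosed with compound, incubated overnight again at 37 deg C. Yellow fluorescence (Ex 488/Em 500-530) reported blocked Vif-mediated A3F-eYFP degradation.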
Epigenetic derep = regulators of epigenetic silencing causing reporter derepression in mouse cells | murine LDR cells, GFP reporter derepression, 30 h | Potency, µM (titrated, usually from 53.9 µM), usual class: activators | 280,000 compounds, 0.2% hits; also: nearly all actives have a fitted effect of over 60% in size
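Derepression of a silenced CMV-GFP reporter in murine LDR cells is scored by enumerating GFP-positive cells with a laser-scanning microplate cytometer after 30 hours of treatment at 37 C.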
Vif-APOBEC3G blk = blocks the Vif interaction with human APOBEC3G. Q9HC16. HeLa A3G-eYFP + Vif (tagged APOBEC3G with the HIV-1 protein that degrades it), YFP fluorescence, overnight. Potency, µM (titrated, usually from 46.1 µM), usual class: inhibitors. 410,000 compounds, 0.076% hits; also: nearly all actives have a fitted effect of over 60% in size
Target sequence (Q9HC16 whole entry, looked up): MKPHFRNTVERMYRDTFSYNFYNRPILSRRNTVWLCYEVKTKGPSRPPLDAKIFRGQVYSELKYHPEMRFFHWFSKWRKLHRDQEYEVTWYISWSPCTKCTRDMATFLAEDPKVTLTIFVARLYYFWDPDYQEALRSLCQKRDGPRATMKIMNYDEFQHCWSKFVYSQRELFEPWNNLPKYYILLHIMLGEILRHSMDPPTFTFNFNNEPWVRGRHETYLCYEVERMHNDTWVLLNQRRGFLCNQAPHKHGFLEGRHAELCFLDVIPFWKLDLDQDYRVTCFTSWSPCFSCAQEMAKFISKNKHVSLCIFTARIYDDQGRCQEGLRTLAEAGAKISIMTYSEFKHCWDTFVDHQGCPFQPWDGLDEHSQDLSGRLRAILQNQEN
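Read-out is eYFP fluorescence (Ex 488/Em 500-530) from Vif-expressing HeLa A3G-eYFP cells; more signal means A3G escaped Vif-mediated degradation. Cells plated overnight, compound pinned in, incubated overnight at 37 deg C.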
PINK1 expr mod = modulators of PINK1 expression. 410,000 compounds, 0.2% hits. Potency, µM (series often up to 76.6 µM), most hits filed as activators. PINK1 immunofluorescence, high-content cytometry, 24 h; active = well fitted activation curve with a large enough effect; inconclusive = small, poorly fitted or top-dose-only effect; cell line not stated here; also: nearly all actives have a fitted effect of over 65% in size
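Readout is PINK1 immunofluorescence, quantified alongside mitochondrial, cell and nuclear markers by laser-scanning microplate cytometry. Cells from a stable line were exposed to compound titrations (5 concentrations) for 24 hours, with CCCP controls.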
A number is an active result; n = inactive; u = inconclusive; x = not tested or not shown. Unless noted, calls follow the shape of the dose curve; as a rule, active = well fitted curve in the direction sought with a large enough effect; inconclusive = small, poorly fitted or top-dose-only effect, or another doubt; inactive = no such curve, though single readings can be large; an effect the other way counts as inactive or inconclusive.

SMILES | Vif-APOBEC3F blk | Epigenetic derep | Vif-APOBEC3G blk | PINK1 expr mod
CCOc1ccc(N2C(=O)S/C(=C\c3cccn3C)C2=O)cc1 | u | n | n | u
COc1ccc(NC(=O)c2ccc(NC(=O)C(C)C)cc2)c([N+](=O)[O-])c1 | 10µM | 14.1µM | n | u
CCC[N+](C)(C)c1ccc(/C=C/c2ccnc3ccccc23)cc1 | x | x | n | 3.16µM
COc1ccccc1-c1ccnc(-n2ncc(C(=O)NC(C)(C)CO)c2C2CC2)n1 | x | x | x | n
Cc1ccc(/C=C/c2ccc(N(C)C)cc2)[n+](C)c1 | u | x | 11.2µM | u
Cc1cc(C(=O)CCl)c(C)n1Cc1ccco1 | n | 12.6µM | u | u
O=C(NC1CCCCC1)C1CCN(c2nnnn2-c2ccccc2)CC1 | n | n | n | n
COc1ccc(C(C#N)=Cc2ccc(OC)c(OC)c2)cc1 | n | x | n | n
COc1ccc2nc(NCc3ccccc3)[nH]c2c1 | n | n | u | 15.8µM
O=C(Nc1ccncc1)c1ccc2c(c1)C(=O)N(C1CCCCC1)C2=O | n | n | n | n
O=C(NCc1ccccc1Cl)c1ccc2c(c1)NC(=O)C(CS(=O)(=O)Cc1ccc(Cl)cc1)N2 (stereo not given) | n | u | n | n
Cc1cc(C)nc(NN2C(=O)/C(=C/c3ccccc3)SC2=S)n1 | n | n | n | 10µM
CCCCCCCn1c2c(c(=N)c3c1CCC3)CCCC2 | n | n | n | 11.2µM
Cc1c(C(=O)NCC2(N3CCOCC3)CCCC2)cnn1-c1nccc(-c2ccccc2F)n1 | x | x | x | n
COC(=O)c1ccc(CN2CCOc3ccc(CN4CCC(O)(c5cccnc5)CC4)cc3C2)cc1 | x | x | x | n
Cc1nn(-c2ccccc2)c(C)c1CC(=O)NCC1Cc2cc(F)cc(-c3cccnc3)c2O1 (stereo not given) | x | x | x | n
CCN(N=O)c1ccc(/C=C/c2ccnc3ccccc23)cc1 | x | x | n | n
COc1ccc(CNC(=O)c2c(Nc3ccccc3C)sc(C(=O)c3ccccc3)c2N)cc1 | n | n | n | u
CC(NC(=O)c1cccnc1)c1nnc2n1CCN(Cc1ccc(-c3ccccc3)cc1)CC2 (stereo not given) | x | x | x | n
CC(=O)OCCNc1cc(N2CCN(C)CC2)c2noc3c2c1C(=O)c1ccccc1-3 | u | n | u | n
COc1ccc(-c2c[n+](CC(=O)OC3CC(C)CCC3C(C)C)c3n2CCC3)cc1 (stereo not given) | n | n | n | 39.8µM
Cc1occc1C(=O)N/N=C/c1ccc(-c2ccccc2)cc1 | n | x | n | n
Cc1sc2ncnc(N=Nc3c(O)[nH]c4ccccc34)c2c1C | 22µM | u | n | u
CCOc1ccc(C(=O)Nc2cc(-c3nc4ccccc4[nH]3)ccc2C)cc1[N+](=O)[O-] | n | n | n | n
C[N+](C)(C)c1ccc(/C=C/c2ccnc3ccccc23)cc1 | x | x | n | 31.6µM
SMILES | Vif-APOBEC3F blk | Epigenetic derep | Vif-APOBEC3G blk | PINK1 expr mod
CC(C)c1c(C(=O)N(C)Cc2cccc3ncccc23)cnn1-c1nccc(-c2ccco2)n1 | x | x | x | n
Oc1ccc(/C=C/c2ccnc3ccccc23)cc1 | n | n | n | n
CCCCCOc1ccc(NC(=O)c2cc(SC)ccc2Cl)cc1 | n | n | n | 14µM
COc1cccc(CN2CCCC(c3nc(C)ncc3-c3ccc(F)cc3)C2)c1OC (stereo not given) | x | x | x | n
CCNc1ncc2nc(CCc3ccccc3)c(=O)n(Cc3ccc(F)cc3)c2n1 | x | x | x | 44.7µM
Clc1ccc(/C=N/NC2=Nc3cccc4cccc2c34)cc1 | 12.6µM | u | u | n
COc1ccc(-n2c(CNC(=O)c3c(-c4ccccc4)noc3C)nnc2SC)cc1 | x | x | x | n
CCN(CC)CCNC(=O)c1cnn(-c2nccc(-c3cc4ccccc4o3)n2)c1C | x | x | x | n
Cc1nc(C)c(CC(=O)N2CCOc3ccc(CN4CCN(c5ccccn5)CC4)cc3C2)s1 | x | x | x | n
Oc1ccccc1C=NNC(=S)Nc1ccc(F)cc1 | n | x | n | n
CC(C)(CNC(=O)c1cnn(-c2ncc3c(n2)-c2ccccc2CC3)c1C1CC1)N1CCOCC1 | x | x | x | n
CCOC(=O)c1ccc2c(c1)nc(SCC(=O)c1ccco1)n2CC | n | n | n | n
CC(=O)N/N=C/c1cc(C(C)(C)C)cc(/C=N/NC(C)=O)c1O | 22.4µM | n | 12.6µM | n
COc1cccc(NC(=S)/C(=C(\[O-])c2cc(C)n(-c3ccccc3F)c2C)[n+]2ccc(N(C)C)cc2)c1 | n | n | n | 15.8µM
CCOC(=O)Cc1csc(Nc2ccc(Cl)cc2)n1 | n | n | n | n
CCOc1cc(/C=C2\CCC/C(=C\c3cc(Cl)c(O)c(OCC)c3)C2=O)cc(Cl)c1O | u | u | 3.2µM | n
Cc1nn(-c2ccc(F)cc2)c(C)c1CNC(=O)c1ccc(-n2cc(NC(=O)c3ccoc3)cn2)cc1 | x | x | x | n
CCOC(=O)COn1c(=O)c(-c2ccc(Br)cc2)[n+]([O-])c2ccccc21 | 1.78µM | x | n | n
COc1cc(-c2cc(C)c3cccc(OC)c3n2)cc2c1OCCN(C(=O)CCn1ccc(C)n1)C2 | x | x | x | n
COc1cc2c(cc1OC)-c1nc3ccccc3c(=O)n1C(C)(C)C2 | n | n | n | n
Cc1cc(C([O-])=C(C(=S)Nc2ccc(F)cc2)[n+]2ccccc2)c(C)n1-c1ccc(F)cc1 | n | x | n | n
COc1ccc(-c2nc3cnc(Nc4cccc(OC)c4)nc3n(C[C@H]3CCCO3)c2=O)cc1 | x | x | x | 25.1µM
COCCn1c(=O)c(-c2cccc(C#N)c2)nc2cnc(Nc3ccccc3)nc21 | x | x | x | 25.1µM
Cc1ccc(OCC(=O)N/N=C\c2ccc(C)o2)c([N+](=O)[O-])c1 | u | n | u | 45µM
CC1CCN(c2nnc(-c3cccs3)c3ccccc23)CC1 | n | n | n | n
SMILES | Vif-APOBEC3F blk | Epigenetic derep | Vif-APOBEC3G blk | PINK1 expr mod
CN(C)CCOc1ccc2c(c1)C(=O)C(=Cc1ncc([N+](=O)[O-])n1C)C2 | u | x | 11.2µM | n
Nc1c(C(=O)c2ccccc2)sc(Nc2ccc(Cl)c(Cl)c2)c1C(=O)Nc1ccccc1 | n | n | n | 15.8µM
CCCCCCCCCCCCCCCC[n+]1ccc(C)c2ccccc21 | x | x | n | x
Cc1occc1C(=O)N/N=C/C(Br)=C/c1ccccc1 | u | 22µM | n | n
O=c1c(-c2ccccc2)nc2cnc(Nc3ccccc3)nc2n1C[C@H]1CCCO1 | x | x | x | n
COc1ccc2nc(N3C(=O)/C(=C/c4ccccc4)NC3=S)sc2c1 | 12.6µM | n | 5.01µM | u
COC(=O)c1ccc(C(=O)N2CCc3c(C(=O)NC(C)c4ccco4)c(OC)cc(=O)n3CC2)cc1 (stereo not given) | x | x | x | n
O=C(c1ccc(NC(=S)Nc2ccc(Cl)c(Cl)c2)cc1)N1CCCC1 | n | n | n | 28.2µM
COc1cc(=O)n2c(c1C(=O)N(C)Cc1nccs1)CCN(Cc1cccc(F)c1F)CC2 | x | x | x | n
Cc1cc(/C=C/c2ccnc3ccccc23)ccc1N | x | x | 10µM | n
COc1cccc(Nc2ncc3nc(CCc4ccccc4)c(=O)n(Cc4cccs4)c3n2)c1 | x | x | x | 28.2µM
Cc1cc(C)cc(CC(Cc2nc3ccccc3[nH]2)c2nc3ccccc3[nH]2)c1 (stereo not given) | n | n | n | 15.8µM
CCN(CC)c1ccc(/C=C/c2cccc[n+]2C)c(OC)c1 | n | x | 7.94µM | 10µM

High-throughput results: PubChem BioAssay, National Center for Advancing Translational Sciences (NCATS)
